Measured values reported in PubChem BioAssay.
Entries with a potency or affinity are not part of this list. Records with an inconclusive call do not appear. Calls of active or inactive are those of the source. Unless noted, no rule for the calls is given here.

What was measured:
[1] = RMG-1 ovarian cancer cell viability loss – cherry-pick, dose response (AID 687029;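 active = signal drop whose fitted half-maximal concentration is at most twice the top valid dose, in every test run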;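 also: cells exposed to compound for 96 hours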)
[2] = general cell-killing toxicity readout – plate reader, dry powder samples, cytotoxicity control for PAX8 inhibitor project, dose response (AID 743021)
[3] = IOSE-T80 viability loss, PAX8-independent line – cell-based, cherry-pick, selectivity assay for PAX8 inhibitor project, dose response (AID 687032;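 active = fitted half-maximal concentration for viability loss no higher than twice the top valid dose, in every repeat run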;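 also: cells exposed to compound for 96 h before reading; 0% = neutral control wells and -100% = 2 µM mitoxantrone kill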)
[4] = CMV-driven luciferase expression suppression in HEK293 – cell-based, luminescence, dry powder, counter-screen for Pax8 inhibitor project, dose response (AID 743020;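 active = signal-lowering compounds whose fitted half-maximal concentration is at or below twice the top tested dose in every run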;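 also: HEK293 cells stably expressing the CMV luciferase reporter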)
[5] = IGROV1 cell killing – plate reader, dry powder samples, PAX8 inhibitor project, dose response (AID 743043);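 also: more negative means fewer viable cells or more cytotoxicity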
[6] = OVCAR-3 cell viability loss – plate reader, dry powder samples, PAX8 inhibitor project, dose response (AID 743044); conditions: max activity: at 35 µM, hits give low values unless noted
[7] = toxicity toward immortalized ovarian surface epithelium – cell-based, plate reader, dry powder samples, cytotoxicity control for PAX8 inhibitor project, dose response (AID 743045);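 also: 0% = neutral control median and -100% = positive control median; more negative values mean more cell killing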
[8] = A2780 cell killing – plate reader, dry powder samples, cytotoxicity control, dose response (AID 743046);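 also: 0% = neutral control wells and -100% = cytotoxic reference compound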
[9] = OVCAR8 cell viability loss – plate reader, dry powder samples, PAX8 project, dose response (AID 743197)
[10] = toxicity toward HepG2 liver cells – cell-based, plate reader, cherry-pick, antagonist series, cytotoxicity control, dose response (AID 743416);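 also: 0% = neutral control wells and -100% = positive control wells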

Measured: max activity

CCOC(=O)N1CCC(NC(=O)c2ccc3c(c2)N=C(C)c2c(C)ccc(C)c2S3)CC1
inactive: [1] | [2]

CC(=O)NC(c1ccc(C(C)C)cc1)c1ccc2cccnc2c1O (stereo not given)
inactive: [1] | [2]

COc1ccc2c(C)nc(Nc3nc(-c4ccccc4)cc(=O)[nH]3)nc2c1
inactive: [1] | [2]

C[C@@H]1CN([C@@H](C)CO)C(=O)Cc2cc(NC(=O)Nc3ccc(C(F)(F)F)cc3)ccc2O[C@@H]1CN(C)S(=O)(=O)c1ccc(Cl)cc1
inactive: [1] | [2]

Cc1cccc(/C=C(\c2nc3ccccc3[nH]2)S(=O)(=O)c2ccccc2)c1
inactive: [1] | [2]

Oc1ccc(C[C@H]2CNC(=S)N2CC2CCCN2C[C@H](Cc2ccc(O)cc2)N2C[C@H](Cc3ccc(O)cc3)N(CC3CCCCCC3)C2=S)cc1 (stereo not given in full)
inactive: [1] | [2]

O=C(NN=Cc1c(O)ccc2ccccc12)c1ccncc1
inactive: [1] | [2]

C#CCN(C[C@@H]1[C@@H](OC(=O)NC2CCCC2)[C@@H](OC(=O)NC2CCCC2)Cn2c(=O)ccc(=O)n21)S(=O)(=O)c1ccc(C)cc1
inactive: [1] | [2]

CCCC(=O)N1CCN(c2ccc(NC(=O)c3ccc([N+](=O)[O-])o3)cc2)CC1
inactive: [1] | [2]

O=[N+]([O-])c1ccc(N/N=C/c2sc(N3CCOCC3)nc2-c2ccccc2)c(S(=O)(=O)Nc2ccc(Cl)cc2)c1
inactive: [1] | [2]

COc1ccc(-c2cnc3c(NC=O)cc(-c4ccccc4OC)cn23)cc1OC
inactive: [1] | [2]

O=C(Nc1cccc(C(F)(F)F)c1)Nc1ccc(N2CCCC2)c(S(=O)(=O)Nc2ccccc2Cl)c1
inactive: [1] | [2]

Cc1cc(-c2n[nH]c(=S)n2/N=C/C(Br)=C/c2ccccc2)n[nH]1
inactive: [1] | [2]

CC(C)(C)N(Cc1ccc2c(c1)OCO2)C(=O)/C=C\S(=O)c1ccccc1 (stereo not given)
inactive: [1] | [2]

O=C(NC(Nc1nc2ccc([N+](=O)[O-])cc2s1)(C(F)(F)F)C(F)(F)F)c1ccccc1Cl
inactive: [1] | [2]

O=C(Nc1ccc(N2CCN(C(=O)c3cccs3)CC2)cc1)c1ccc([N+](=O)[O-])o1
inactive: [1] | [2]

N#C[C@@H]1[C@H](c2ccc(C#Cc3ccc(F)cc3)cc2)[C@@H](CO)N1C(=O)Nc1ccc(F)cc1
inactive: [1] | [2]

COc1ccc(-n2ncc(Cl)c(Cl)c2=O)cc1
inactive: [1] | [2]

CN(C)c1ncnc2c1nnn2C1OC(CO)C(O)C1O (stereo not given)
inactive: [1] | [2]

CCC(=O)N1CCN(c2ccc(NC(=O)c3ccc([N+](=O)[O-])o3)cc2Cl)CC1
inactive: [1] | [2]

CC1=CC(C)(C)N2C(=O)C3(NCCc4c3[nH]c3ccccc43)c3cc(C)cc1c32 (stereo not given)
inactive: [1] | [2]

CCOC(=O)c1ccc(NC(=O)Cn2ncc(Cl)c(Cl)c2=O)cc1
inactive: [1] | [2]

COc1ccc(-c2csc(NC(=O)c3ccccc3NS(=O)(=O)c3ccc(F)c(F)c3)n2)cc1
inactive: [1] | [2]

O=c1[nH]c(-c2ccccn2)nc2sc(-c3ccccc3)cc12
inactive: [1] | [2]

Cn1nnnc1Sc1ncnc2scc(-c3cc4ccccc4o3)c12
inactive: [1] | [2]

O=c1ccc2ccccc2c2ccccc12
inactive: [1] | [2]

Oc1c(Cl)cc(CN2CCOCC2)c2cccnc12
inactive: [1] | [2]

COc1ccc(OC)c(-c2nnc3n2N=C(c2ccc(OC)c(OC4CCCC4)c2)CS3)c1
inactive: [1] | [2]

CC1CCCC=CC2CC(OC(=O)CN(C)C)CC2C(O)C=CC(=O)O1 (stereo not given)
inactive: [1] | [2]

COc1ccc(C[C@H](N)C(=O)N[C@H]2[C@@H](O)[C@H](n3cnc4c(N(C)C)ncnc43)O[C@@H]2CO)cc1
inactive: [1] | [2]

COc1cc(C2C(C#N)=C(N)Oc3cc4c(cc32)OCO4)cc(OC)c1OC (stereo not given)
inactive: [1] | [2]

CCCCC(=O)NC(c1ccccc1)c1ccc2cccnc2c1O (stereo not given)
inactive: [1] | [2]

O=S(=O)(NC1CCCCC1N1CCN(c2ccccc2F)CC1)c1ccccc1 (stereo not given)
inactive: [1] | [2]

O=[N+]([O-])c1ccc(O)c(-c2cc(C(F)(F)F)nc(-c3ccccc3)n2)c1
inactive: [1] | [2]

CCCCC(=O)NC(c1ccccc1OC)c1ccc2cccnc2c1O (stereo not given)
inactive: [1] | [2]

COc1cc2c(c(OC)c1OC)-c1ccc(OC)c(=O)cc1[C@@H](NC(C)=O)CC2
inactive: [1] | [2]

CN(/N=C/c1ccc(O)cc1O)c1nc(-c2ccccc2)cc(-c2ccccc2)n1
inactive: [1] | [2]

Cc1cccc2sc(N(CCCN(C)C)C(=O)CCS(=O)(=O)c3ccccc3)nc12
inactive: [1] | [2]

O=C(CCCN1C(=O)/C(=C/c2cccc(Br)c2)SC1=S)Nc1ccccn1
inactive: [1] | [2]

OC[C@H]1O[C@@H](n2cnc3c(NCc4ccco4)ncnc32)[C@H](O)[C@@H]1O
inactive: [1] | [2]

Cc1ccc(/C=N/NC(=O)COc2ccccc2-c2ccccc2)cc1
inactive: [1] | [2]

Cc1cc(O)c(C(C)C)cc1C1(c2cc(C(C)C)c(O)cc2C)OC(=O)c2ccccc21
inactive: [1] | [2]

CCN(CC)CCCNc1nc2ccccc2c2[nH]c3ccc(OC)cc3c12
inactive: [1] | [2]

CCOCC(=O)NC1CCc2cc(OC(=O)COCC)c(OC)c(OC)c2-c2ccc(SC)c(=O)cc21 (stereo not given)
inactive: [1] | [2]

COc1ccc2c3c([nH]c2c1)[C@@H](CO)N(C(=O)Nc1cccc(F)c1)CC31CCN(S(=O)(=O)c2cccc(C)c2)CC1
inactive: [3] | [4] | [2] | [5] | [6] -9.13% [at 8 µM, hits give low values] | [7] | [8] | [9]

COc1cccc(-c2ccc3c(c2)[C@@H]2[C@@H](CCN2S(=O)(=O)c2ccccc2C)[C@H](CO)N3C)c1
inactive: [3] | [4] | [2] | [5] | [6] -25.8% [at 30 µM, hits give low values] | [7] | [8] | [9]

Cc1ccc(S(=O)(=O)N(C)C[C@@H]2Oc3ccc(NC(=O)Nc4ccc(C(F)(F)F)cc4)cc3CC(=O)N([C@@H](C)CO)C[C@@H]2C)cc1
inactive: [3] | [4] | [2]

COc1cc(/C=C/C(=O)N2CCC=CC2=O)cc(OC)c1OC
inactive: [3] | [4] | [2]

O=C(C1CCC1)N1CCCCN2[C@H](CO)[C@H](c3ccc(-c4cccc(F)c4)cc3)[C@H]2C1
inactive: [3] | [4] | [2] | [5] | [6] 7.58% [at 0.26 µM, hits give low values] | [7] | [8] | [9]

O=S(=O)(c1ccccc1F)N1CC[C@@H]2[C@H](CO)Nc3ccc(C4=CCCCC4)cc3[C@@H]21
inactive: [3] | [4] | [2] | [5] | [6] 8.04% | [7] | [8] | [9]

COc1ccc(C#Cc2ccc([C@H]3[C@@H](CO)N4CCCCN(C(=O)Nc5ccccc5)C[C@H]34)cc2)cc1
not listed: [1] | [6] | [10]
inactive: all other assays above

COc1cc2c(c(OC)c1OC)-c1ccc(SC)c(=O)cc1C(NC=O)CC2 (stereo not given)
inactive: [1] | [2]

O=C(CN1C(=O)c2ccccc2S1(=O)=O)c1ccc(Cl)cc1Cl
inactive: [1] | [2] | [5] | [6] | [7] | [8]

C[C@@H]1CN([C@H](C)CO)C(=O)c2cc(NC(=O)Cc3ccccc3)ccc2O[C@@H](C)CCCCO[C@H]1CN(C)Cc1ccc(C(F)(F)F)cc1
inactive: [3] | [4] | [2] | [5] | [7] | [8]

COc1ccccc1NC(=O)N1CCCCN2[C@H](C1)[C@@H](c1ccc(-c3cccc(C#N)c3)cc1)[C@@H]2CO
inactive: [3] | [4] | [2] | [5] | [7] | [8]

C[C@@H]1CN([C@@H](C)CO)C(=O)c2cc(N(C)C)ccc2O[C@@H](C)CCCCO[C@H]1CN(C)S(=O)(=O)c1ccc(F)cc1
inactive: [3] | [4] | [2] | [5] | [6] 16.1% [at 0.26 µM, hits give low values] | [7] | [8] | [9]

C[C@H]1CCCCO[C@H](CN(C)Cc2ccc(C(F)(F)F)cc2)[C@@H](C)CN([C@@H](C)CO)C(=O)c2cc(NC(=O)Nc3ccc(F)cc3)ccc2O1
inactive: [3] | [4] | [2] | [5] | [6] -16.7% | [7] | [8] | [9]

C[C@@H]1CCCCO[C@@H](CN(C)Cc2ccc(C(F)(F)F)cc2)[C@H](C)CN([C@@H](C)CO)C(=O)c2cc(NS(=O)(=O)c3ccc(Cl)cc3)ccc2O1
inactive: [3] | [4] | [2] | [5] | [6] -25.4% [at 8 µM, hits give low values] | [7] | [8] | [9]

CCOc1ccc(C2=Nn3c(nnc3-c3ccccc3OC)SC2)cc1
inactive: [3] | [4]

C=C(C)c1cccc(C(C)(C)NC(=O)N2CCN(c3ccccc3OC)CC2)c1
inactive: [3] | [4] | [2]

COc1ccccc1C#Cc1ccc([C@H]2[C@H](C#N)N(C(=O)C3CCCC3)[C@H]2CO)cc1
inactive: [1] | [8] | [10]
